# This is a sample that favours compounds with a hit; in the whole collection about 3.1% have one here.
# FAS-TE inh – inhibitors of human fatty acid synthase thioesterase domain; P49327; recombinant FAS-TE, OMFH fluorogenic substrate, fluorescence endpoint; inhibition, % at 15 µM; hit rate 0.67% among 360,000; AID 602261;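 active means compounds whose normalised, plate-corrected inhibition of enzyme fluorescence in the single-dose primary screen is 50% or more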;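 further: 0% = DMSO with enzyme and 100% = substrate without enzyme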
# ATG4B inh – blocks human ATG4B protease cleavage of LC3 substrate; Q9Y4P1; ATG4B cleavage of LC3-PLA2, NBD-HPC fluorescence, 1 h; inhibition, % at 8.33 µM; hit rate 0.51% among 340,000; in the data active means inhibition above about 40%
# Target sequence (Q9Y4P1 whole entry, looked up): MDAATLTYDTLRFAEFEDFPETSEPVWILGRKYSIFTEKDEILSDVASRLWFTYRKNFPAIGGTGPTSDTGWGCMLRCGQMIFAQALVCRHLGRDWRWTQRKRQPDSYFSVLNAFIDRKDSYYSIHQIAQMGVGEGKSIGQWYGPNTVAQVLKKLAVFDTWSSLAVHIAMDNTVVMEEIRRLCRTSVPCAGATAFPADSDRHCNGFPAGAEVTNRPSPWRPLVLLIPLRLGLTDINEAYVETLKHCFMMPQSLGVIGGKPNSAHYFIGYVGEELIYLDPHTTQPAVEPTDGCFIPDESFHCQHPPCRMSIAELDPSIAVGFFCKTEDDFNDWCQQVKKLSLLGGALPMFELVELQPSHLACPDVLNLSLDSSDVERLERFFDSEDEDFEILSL
# Mot1-301 SUMO – blocks SUMOylation pathway, rescuing yeast Mot1-301 growth; growth rescue, % at 18.8 µM; hit rate 1% among 320,000; S. cerevisiae Mot1-301 growth rescue, ATP luminescence, 38.5C; percent above DMSO median, 100 means doubled;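 active means every valid replicate shows activation above 250% relative to neutral control wells; inactive means the rest, any valid replicate at or below 250%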;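 further: OY570 slx delta 5 strain wells were the positive control but not used for scaling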
# NadD block – NadD (S. aureus) enzyme inhibition. inhibition, % at 20 µM. hit rate 0.78% among 360,000. purified NadD enzyme, colorimetric absorbance read-out; in the data active means inhibition above about 26%
# Calb FLC – affects C. albicans growth with fluconazole; C. albicans CaCi-2 (fluconazole-resistant clinical isolate) + fluconazole, Alamar Blue growth, 48 h; growth inhibition, % (concentration not given with the values); hit rate 0.57% among 300,000; AID 1979;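 active means growth inhibition above about 58% in most replicates, limit read from the data, passing the limit was not always enough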;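 further: all wells also contain fluconazole at 8 µg/ml as a sub-toxic cotreatment; 0% = median of DMSO wells and 100% = median of geldanamycin control wells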
# FAS-TE inh conf – FAS thioesterase (human) inhibition, confirmation. shares compounds with FAS-TE inh. hit rate 45% among 2,300. AID 624325. inhibition, % at 15 µM. recombinant FAS-TE, OMFH fluorogenic substrate, fluorescence;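 active means compounds inhibiting the enzyme by at least 50% at 15 µM in any one of the replicates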;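 further: 0% = enzyme with DMSO only and 100% = wells lacking enzyme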
# * = called active by the depositor; . = no result given.
SMILES,FAS-TE inh,ATG4B inh,Mot1-301 SUMO,NadD block,Calb FLC,FAS-TE inh conf
COc1cccc2cc(C(=O)NCCC3=CCCCC3)c(=O)oc12,58.9*,-13.8,21.7,-1.4,-3.3,26.6
CC(C)Cn1c(O)c(N=NC(=O)c2cccc(S(=O)(=O)N3CCCCC3)c2)c2ccccc21,57.7*,1.2,-1.1,20.7,25.0,24.4
O[C@@H](c1cc(C(F)(F)F)nc2c(C(F)(F)F)cccc12)[C@H]1CCCCN1,5.6,3.4,3.8,-2.4,.,.
CC1(C)CC(=O)C=C(c2ccc(-c3cnn(Cc4ccccc4)c3)cc2)C1=O,59.8*,.,.,2.7,.,70.7*
Cn1c(SCC(=O)Nc2ncc(C(F)(F)F)cc2Cl)nnc1-c1ccc(Cl)cc1,80.8*,-1.4,12.4,0.2,-8.0,90.2*
O=C(CSc1nnc(-c2ccccc2F)o1)N1CCNC1=O,-6.7,-2.8,-20.3,-6.5,.,.
Cc1c(OCc2nn[nH]n2)ccc2c(-c3ccccc3)cc(=O)oc12,76.1*,-5.5,32.5,5.8,-5.9,86.0*
O=c1c2ccccc2c2ccccc2c(=O)n1Cc1ccc2c(c1)OCO2,23.7,.,.,-4.2,.,.
COc1ccc(NC(=O)/C(C#N)=C\c2ccc(Br)o2)cc1,-2.5,5.5,7.0,7.0,-2.6,.
CCN(C(=O)COC(=O)c1cc([N+](=O)[O-])ccc1N1CCOCC1)c1ccccc1,77.9*,-5.6,-8.6,-1.0,.,70.6*
COc1ccc(NC(=S)N2C3CCC2CC(NC(=O)NC24CC5CC(CC(C5)C2)C4)C3)c(OC)c1 (stereo not given),2.8,-1.0,-7.5,10.6,-24.2,.
Cc1ccc2c(c1)NC(=O)[C@@]1(C)[C@@H](c3ccccc3)[C@H]3COc4ccccc4[C@@H]3N1C2=O,67.8*,7.4,234.7,6.2,.,27.2
Cc1ccc2c(c1)[C@H]1[C@H](CO2)[C@H](c2ccccc2)[C@]2(C)C(=O)Nc3cc(F)ccc3C(=O)N12,54.0*,-1.9,251.3,3.6,.,20.6
O=C(CCCCC(=O)NNC(=O)COc1ccccc1)NNC(=O)COc1ccccc1,-4.1,-5.8,-4.9,4.6,2.1,.
CS(=O)(=O)c1ccc2nc(NC(=O)c3cc(-c4ccccc4)nn3-c3ccccc3)sc2c1,86.0*,-8.9,5.0,11.1,26.0,12.0
COc1ccc(NC(=O)CN(c2ccc([N+](=O)[O-])cc2)S(=O)(=O)c2ccccc2)cc1,64.1*,-8.5,26.8,-4.4,5.2,73.7*
C[C@@]12C(=O)Nc3cc(F)ccc3C(=O)N1[C@H]1c3cc(Br)ccc3OC[C@@H]1[C@@H]2c1ccccc1,80.4*,-1.9,301.6,11.5,.,-2.2
CCOC1=C2[C@@H](CN(S(=O)(=O)c3ccc(C)cc3)[C@H]2c2cccc3ccccc23)[C@H]2C(=O)N(c3ccccc3)C(=O)[C@H]2C1,77.1*,.,.,15.7,.,14.0
CCCCCOC(=O)C1=C(C)Nc2nnnn2C1c1ccccc1Cl (stereo not given),28.7,-5.8,.,-5.5,46.8,.
COc1ccc(N2CCN(CCN3C(=O)c4ccccc4C3=O)CC2)cc1,-4.5,1.9,6.4,-7.3,4.5,.
Cc1noc(C)c1NC(=O)Nc1ccc2c(c1)C(=O)N([C@H](C)CO)C[C@H](C)[C@H](CN(C)C)O2,-7.4,-9.2,-9.5,-10.7,.,.
NC(=O)C1CCN(Cc2ccc(OCc3ccccc3)cc2)CC1,-1.6,23.1,8.4,-6.9,-6.4,.
CC1(C)OC(=O)C2=C(C[C@@H](C3CCCCC3)O[C@H]2c2ccccc2)O1,16.8,.,.,0.0,.,.
O=[N+]([O-])c1cc(-c2nnc(C34CC5CC(CC(C5)C3)C4)o2)cc([N+](=O)[O-])c1,52.7*,-4.0,15.6,-4.2,2.2,11.6
O=C(Cc1ccc([N+](=O)[O-])cc1)N/N=C/c1ccc([N+](=O)[O-])o1,1.6,-8.0,46.0,-1.5,5.8,.
SMILES,FAS-TE inh,ATG4B inh,Mot1-301 SUMO,NadD block,Calb FLC,FAS-TE inh conf
CCOc1ccccc1Nc1nc(-c2sc(C)nc2C)cs1,18.0,-10.6,-16.4,-0.1,1.0,.
CC(C)(C)c1ccc(/C=C2\CCn3c2nc2cc(C(=O)O)ccc2c3=O)cc1,84.0*,9.0,-7.7,8.3,-4.5,87.7*
Cc1c([N+](=O)[O-])cc(C(=O)Nc2ccc(Cc3ccncc3)cc2)cc1[N+](=O)[O-],63.3*,-12.8,1.0,5.2,-31.6,51.0*
CCC(=O)OCCNc1cc(Sc2nc3ccccc3s2)c2nonc2c1[N+](=O)[O-],82.6*,3.5,143.2,5.5,0.0,10.8
Cc1ccc(NC(=O)c2cc([N+](=O)[O-])ccc2N2CCCC2)cc1,66.2*,-6.0,76.3,-1.9,-17.8,42.0*
CC(C)N1CCN(C(=O)c2ccc(OC3CCN(CCc4ccccc4)CC3)cc2)CC1,-4.5,-3.4,-17.3,-0.1,6.8,.
COc1ccc(CN(C)C(=O)COC(=O)c2cc([N+](=O)[O-])ccc2N2CCCC2)c(OC)c1OC,69.9*,-7.0,-2.5,-6.4,.,31.1*
Cc1c(CCOC(=O)CC23CC4CC(CC(C4)C2)C3)sc[n+]1CC(=O)c1ccccc1,17.2,5.0,-18.8,5.0,55.9,.
C=Cc1cnc([N+](=O)[O-])n1C,-11.4,.,.,-1.1,.,.
Cc1ccc(NC(=O)c2cc(S(=O)(=O)N(C)C)ccc2N2CCCC2)cc1F,50.7*,-9.1,-2.4,-2.9,8.0,58.0*
COc1cccc(NC(=O)COC(=O)CCC(=O)c2cccs2)c1,-3.8,1.1,26.1,-7.4,.,.
CN(CCCNC(=O)CSc1cc(=O)n(C)c2cc(Cl)ccc12)Cc1ccccc1,11.1,-5.2,25.3,-6.5,-10.5,.
COc1cccc2[nH]c3c(N4CCc5ccccc5C4)ncnc3c12,.,-5.7,-0.9,.,-0.9,.
CCCc1cc(=O)oc2cc(OCC(=O)NC3CCN(Cc4ccccc4)CC3)ccc12,1.4,-6.1,-14.6,0.2,-16.1,.
CCCCC[C@@H]1[C@H]2[C@H]3C(=O)N(c4ccccc4)C(=O)[C@H]3CC(=O)[C@H]2[C@H](c2ccccc2)N1S(=O)(=O)c1ccc(C)cc1,58.8*,.,.,15.1,.,19.8
Cc1cc(OCc2nc(N)nc(N)c2-c2ccc(Cl)c(Cl)c2)ccc1[N+](=O)[O-],51.2*,3.7,.,11.0,.,11.6
CN(C)C(CNC(=O)C1CC(=O)N(c2cccc(C(F)(F)F)c2)C1)c1ccccc1 (stereo not given),-7.1,.,.,-2.6,.,.
Cc1ccc(SC2=C(Sc3ccc(C)cc3)C(=O)c3ccccc3C2=O)cc1,70.4*,-3.6,-11.4,6.5,-5.4,12.7
COc1ccccc1C(=O)Nc1ccc(Cc2ccncc2)cc1,-6.4,4.1,-9.5,-3.3,-3.3,.
O=C1CC(c2ccccc2)CC2=C1C1(CCCC1)N=C(Nc1nc3ccccc3o1)N2 (stereo not given),69.2*,.,.,27.0,.,10.5
CN(Cc1cccs1)C(=O)Cn1cnc2cc([N+](=O)[O-])ccc2c1=O,52.6*,-3.9,44.0,-5.7,8.3,55.4*

# High-throughput results as filed in PubChem.
